# Experimental data from PubChem BioAssay.
# Where “and” joins values, the source holds several entries; their conditions need not be identical. Identical values can stand only once. Inconclusive results are not listed. For some assays here: Entries with a potency or affinity are not part of this list. Calls of active or inactive are those of the source. Unless noted, how the calls were made is not given here.
# Tests used:
# [1] = biological target: ATP-dependent translocase ABCB1 (Homo sapiens) (UniProt P08183); experiment: MDR1 (ABCB1) efflux transporter inhibition, cell-based (AID 377; in the data active means fluorescence slope change above about 50%); conditions: MDR1-expressing cells, fluorescent substrate accumulation slope; stronger effect = higher value; concentration not given here
# ATP-dependent translocase ABCB1 (Homo sapiens), sequence (P08183 whole entry, looked up): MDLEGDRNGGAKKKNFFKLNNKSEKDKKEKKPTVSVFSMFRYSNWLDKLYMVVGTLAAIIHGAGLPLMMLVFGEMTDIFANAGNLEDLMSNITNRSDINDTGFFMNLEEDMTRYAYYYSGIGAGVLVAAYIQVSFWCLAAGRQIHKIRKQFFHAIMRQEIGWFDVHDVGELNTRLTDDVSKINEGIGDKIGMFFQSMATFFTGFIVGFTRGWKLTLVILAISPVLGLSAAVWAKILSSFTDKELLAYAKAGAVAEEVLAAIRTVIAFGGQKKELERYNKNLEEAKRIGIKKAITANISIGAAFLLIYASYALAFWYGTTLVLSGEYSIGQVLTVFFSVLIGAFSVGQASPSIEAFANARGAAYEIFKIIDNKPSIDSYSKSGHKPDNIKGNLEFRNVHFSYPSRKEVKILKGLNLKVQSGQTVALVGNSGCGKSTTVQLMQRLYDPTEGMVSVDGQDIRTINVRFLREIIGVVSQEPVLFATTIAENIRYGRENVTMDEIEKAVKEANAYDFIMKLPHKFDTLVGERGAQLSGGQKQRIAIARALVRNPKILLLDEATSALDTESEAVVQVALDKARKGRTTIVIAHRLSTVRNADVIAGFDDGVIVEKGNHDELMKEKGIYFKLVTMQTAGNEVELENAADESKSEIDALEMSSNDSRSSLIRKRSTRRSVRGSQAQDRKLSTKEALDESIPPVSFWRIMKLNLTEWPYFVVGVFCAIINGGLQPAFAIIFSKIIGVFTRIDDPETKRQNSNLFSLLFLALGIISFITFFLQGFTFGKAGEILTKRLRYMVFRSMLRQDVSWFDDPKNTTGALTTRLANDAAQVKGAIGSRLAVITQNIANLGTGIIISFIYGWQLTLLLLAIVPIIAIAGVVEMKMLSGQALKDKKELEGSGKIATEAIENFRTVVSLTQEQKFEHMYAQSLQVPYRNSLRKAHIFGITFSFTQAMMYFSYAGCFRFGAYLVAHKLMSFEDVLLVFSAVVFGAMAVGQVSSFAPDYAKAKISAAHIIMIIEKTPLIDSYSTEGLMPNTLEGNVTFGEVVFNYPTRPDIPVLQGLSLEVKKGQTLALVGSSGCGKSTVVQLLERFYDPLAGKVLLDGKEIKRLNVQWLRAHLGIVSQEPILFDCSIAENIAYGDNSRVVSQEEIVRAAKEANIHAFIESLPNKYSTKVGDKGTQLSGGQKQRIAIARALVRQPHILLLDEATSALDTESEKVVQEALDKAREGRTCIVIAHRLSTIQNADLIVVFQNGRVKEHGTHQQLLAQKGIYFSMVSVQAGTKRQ
# [2] = hESC survival regulators, cell-based (AID 493140); conditions: human embryonic stem cell survival screen; stronger effect = higher value;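 further: cells exposed to compounds for four days before counting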
# [3] = liver-stage malaria parasite growth inhibition, primary screen, cell-based, HepG2, luciferase luminescence, HepG2 viability (AID 624349; in the data active means parasite load remaining mostly below about 12%, no sharp cut-off; inactive means mostly above about 10%;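 further: 100% = mean of DMSO negative control wells on the same plate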); conditions: P. berghei liver stage in HepG2, luciferase luminescence, concentration not given here; parasite load remaining: stronger effect = lower value; viability: measured here: HepG2 viability without parasites
# [4] = biological target: 6-phosphogluconate dehydrogenase, decarboxylating (Homo sapiens) (UniProt P52209); experiment: 6PGD enzyme inhibitors, primary screen, biochemical, human, recombinant enzyme, NADPH absorbance (AID 1159550;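 active means at least 20% inhibition of 6-phosphogluconate dehydrogenase activity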); conditions: recombinant 6PGD, NADPH absorbance 341 nm; at 10 µM; stronger effect = higher value
# 6-phosphogluconate dehydrogenase, decarboxylating (Homo sapiens), sequence (P52209 whole entry, looked up): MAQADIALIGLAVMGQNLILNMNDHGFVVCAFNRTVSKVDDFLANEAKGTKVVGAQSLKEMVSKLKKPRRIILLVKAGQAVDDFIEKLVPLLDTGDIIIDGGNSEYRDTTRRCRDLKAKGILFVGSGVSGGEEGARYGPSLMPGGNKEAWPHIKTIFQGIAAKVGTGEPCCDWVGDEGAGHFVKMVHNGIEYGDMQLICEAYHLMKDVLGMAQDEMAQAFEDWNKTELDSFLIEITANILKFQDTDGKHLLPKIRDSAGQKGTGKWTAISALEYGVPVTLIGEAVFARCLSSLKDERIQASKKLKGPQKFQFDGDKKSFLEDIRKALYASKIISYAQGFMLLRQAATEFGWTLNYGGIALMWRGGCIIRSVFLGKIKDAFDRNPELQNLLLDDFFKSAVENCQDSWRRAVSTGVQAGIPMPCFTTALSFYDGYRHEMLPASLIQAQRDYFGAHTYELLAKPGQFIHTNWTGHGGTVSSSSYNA
# [5] = differential killing of epithelial or mesenchymal cells, primary screen, imaging, PC-3E GFP, TEM4-18 mCherry, co-culture (AID 1345086;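 active means compounds killing one labelled cell type while sparing the other, by normalised counts and ratio limits, not self-fluorescent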;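 on all read-outs here: cells exposed to compound for 72 h before imaging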;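 on red/green cell ratio (normalised): normalised mesenchymal count divided by normalised epithelial count so high means epithelial killing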); conditions: imaging cell counts, at 1 µM; for red/green cell ratio (normalised): actives lie on both sides
# [6] = system: Aerobactin synthetase IucA (Klebsiella pneumoniae hvKP1); experiment: Biochemical IucA enzyme inhibition primary screen of the Spectrum library (AID 1346200); conditions: malachite green pyrophosphate, A620, at 8 µM, stronger effect = lower value;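 further: 100% = wells without compound and 0% = wells lacking enzyme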
# [7] = sensitizers of A549 cells to miR-34 induction, primary screen, imaging, A549 dox-inducible miR-34, nuclei and caspase counts (AID 1347080;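 active means compounds whose cell count with miR-34 switched on is under 0.7 times the count with it off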); conditions: A549 miR-34 inducible, Hoechst nuclei count, 48 h
# [8] = survival rescue of mitochondrial mutant cells in low glucose, primary screen, MELAS cybrids, Rieske KO mouse fibroblasts, CellTiter-Glo (AID 1508586;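 active means mean z-score across replicates of 1.96 or higher in either the MELAS or the Rieske mutant cell line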;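 further: z relative to plate mean and SD of compound and empty wells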)
# [9] = biological target: Mitogen-activated protein kinase 7 (Homo sapiens) (UniProt Q13164); experiment: ERK5 transactivation activators in reporter cells, primary screen, cell-based, HTS (AID 1508626;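 active means luciferase signal above three times the same-plate solvent-only control wells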;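 further: luciferase driven by Gal4-ERK5 fusion binding five Gal4 sites before minimal TATA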); conditions: HeLa Gal4-ERK5 transactivation, 18 h, at 5 µM, stronger effect = higher value
# Mitogen-activated protein kinase 7 (Homo sapiens), sequence (Q13164 whole entry, looked up, the tested form may be a part): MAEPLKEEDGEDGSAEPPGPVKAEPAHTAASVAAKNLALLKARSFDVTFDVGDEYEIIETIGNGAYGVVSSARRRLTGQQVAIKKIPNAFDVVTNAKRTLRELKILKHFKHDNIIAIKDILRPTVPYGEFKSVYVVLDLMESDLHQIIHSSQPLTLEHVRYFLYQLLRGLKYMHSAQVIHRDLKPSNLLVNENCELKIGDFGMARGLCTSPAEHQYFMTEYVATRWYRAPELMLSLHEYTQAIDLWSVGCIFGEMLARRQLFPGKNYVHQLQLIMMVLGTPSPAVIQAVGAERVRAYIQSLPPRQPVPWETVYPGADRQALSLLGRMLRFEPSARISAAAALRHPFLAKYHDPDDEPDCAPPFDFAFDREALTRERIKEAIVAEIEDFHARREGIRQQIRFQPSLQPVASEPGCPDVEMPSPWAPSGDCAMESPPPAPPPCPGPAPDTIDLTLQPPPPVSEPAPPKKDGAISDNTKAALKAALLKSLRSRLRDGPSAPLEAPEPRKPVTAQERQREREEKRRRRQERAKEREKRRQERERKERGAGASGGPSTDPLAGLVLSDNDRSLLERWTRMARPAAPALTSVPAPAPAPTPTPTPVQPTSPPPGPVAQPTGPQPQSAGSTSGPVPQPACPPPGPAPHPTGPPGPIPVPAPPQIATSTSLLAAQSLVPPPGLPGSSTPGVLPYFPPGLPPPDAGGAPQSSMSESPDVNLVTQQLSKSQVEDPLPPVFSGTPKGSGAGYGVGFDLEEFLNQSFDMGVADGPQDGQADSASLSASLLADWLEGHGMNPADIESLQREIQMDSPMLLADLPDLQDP
# [10] = viability rescue of complex I mutant cybrids, primary screen, cell-based, galactose medium, ATP luminescence (AID 1645843;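 active means z-score of at least 1.8 in each of two replicates, scored against plate mean and spread of sample wells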;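 further: positive z means more ATP and so rescue of galactose-driven cybrid death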); conditions: complex I mutant cybrid cells, 72 h, stronger effect = higher value
# [11] = polyglutamine-triggered caspase-3 activation inhibitors, cell-based (AID 1583); conditions: polyglutamine-induced caspase-3 activation, cell assay; stronger effect = higher value;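 tested at 10 µM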
# [12] = suppressors of polyQ aggregation in yeast, 75Q-TubU reporter (AID 1593); conditions: Yeast 75Q polyglutamine aggregation reporter
# [13] = rescue of polyQ-huntingtin neuronal dysfunction in worms, whole organism, C. elegans mechanosensory neurons, N-terminal huntingtin (AID 1599); conditions: touch response, stronger effect = higher value
# [14] = inhibitors of mitochondrial cytochrome c release, biochemical, purified mitochondria (AID 1603); conditions: stronger effect = lower value;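 further: mouse liver mitochondria challenged with calcium chloride; signal normalized to the plate average as 100%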
# [15] = inhibitors of polyQ protein aggregation (AID 1604); conditions: polyglutamine-induced protein aggregation inhibition assay; stronger effect = higher value; tested at 2.5 µM
# [16] = enhancers of glutamate uptake in motor neurons, MN-1 cell line (AID 1612); conditions: MN-1 motor neuron cells, stronger effect = higher value;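 further: tested at 1 µM final; 0% = mean of DMSO vehicle wells on each plate; positive means more glutamate uptake than control and negative means less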
# [17] = reducers of polyQ inclusions in PC12 cells, cell-based, NGF-treated PC12, GFPQ80 (AID 1614); conditions: PC12 NGF-treated GFP-polyQ80 inclusion reduction;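 further: lower means fewer inclusions and 0 means no inclusions at all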
# [18] = suppressors of polyglutamine aggregation in yeast, 75Q-TubH (AID 1616); conditions: S. cerevisiae 75Q-TubH polyglutamine aggregation suppression; stronger effect = higher value
# [19] = system: Aerobactin synthetase IucA (Klebsiella pneumoniae, hypervirulent); experiment: IucA enzyme inhibition, biochemical, LOPAC library, absorbance readout (AID 1346212); conditions: IucA enzyme assay, absorbance (OD) readout; stronger effect = lower value;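 tested at 8 µM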;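 further: 100% = no compound wells and 0% = no enzyme wells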
# [20] = measured here: epithelial PC-3E GFP cell survival
# [21] = measured here: mesenchymal TEM4-18 mCherry cell survival
# [22] = measured here: relative caspase fold change +Dox/-Dox
# [23] = measured here: total cells with miR-34 induction, stronger effect = lower value
# [24] = measured here: total cells without miR-34 induction
# [25] = stronger effect = lower value, cell number ratio, induced over uninduced
smiles,measurement,setting,value
COc1ccc2c(c1)[nH]c1c(C)nccc12,fluorescence slope change,[1],59.3% (active)
same,survival,[2],4.58 (inactive)
same,viability,[3],76.6% and 67.9% and 85.5%
same,inhibition,[4],-2.64% (inactive)
same,red/green cell ratio (normalised),[5],0.67 (inactive)
same,normalised cell number,[5]; [20],0.9
same,normalised cell number,[5]; [21],0.6
same,activity remaining,[6],104% (inactive)
same,fold change,[7]; stronger effect = lower value,0.845 (inactive) and 0.909 (inactive) and 0.923 (inactive)
same,fold change,[7]; [22],1.49 and 0.507 and 1.16
same,cell count,[7]; [23],4630 and 5110 and 4130
same,cell count,[7]; [24],5480 and 5630 and 4470
same,z-score,"[8]; MELAS cybrid survival, CellTiter-Glo 48 h, stronger effect = higher value",0.384 (inactive)
same,z-score,"[8]; Rieske KO mouse fibroblast survival, CellTiter-Glo 72 h",1.34
same,luciferase signal,[9],124 AU (inactive)
same,z-score,[10],-0.45 (inactive)
OC1CCCCC1N1CCC(c2ccccc2)CC1 (stereo not given),inhibition,[11],-2.9%
same,score,[12],1.36
same,rescue above control,[13],12.8
same,cytochrome c release ratio,[14],1.15
same,inhibition of aggregation,[15],57.4%
same,glutamate uptake change,[16],-9.45%
same,inclusion score,[17],2
same,aggregation suppression score,[18],1.46
same,survival,[2],2.42 (inactive)
same,parasite load remaining,[3],122% (inactive) and 70.2% (inactive)
same,viability,[3],88.2% and 106%
same,inhibition,[4],1.03% (inactive)
same,red/green cell ratio (normalised),[5],0.98 (inactive)
same,normalised cell number,[5]; [20],1.07
same,normalised cell number,[5]; [21],1.05
same,activity remaining,[6],87.4% (inactive)
same,fold change,[7]; stronger effect = lower value,0.987 (inactive) and 1.03 (inactive) and 0.84 (inactive)
same,fold change,[7]; [22],1.87 and 1.57 and 4
same,cell count,[7]; [23],10100 and 9780 and 10400
same,cell count,[7]; [24],10200 and 9480 and 12300
same,luciferase signal,[9],60 AU (inactive)
same,z-score,[10],0.03 (inactive) and 0.65 (inactive)
CN[C@@H](C)[C@@H](O)c1ccccc1,inhibition,[11],11.2%
same,score,[12],1.57
same,rescue above control,[13],-0.65
same,cytochrome c release ratio,[14],0.84
same,inhibition of aggregation,[15],80.3%
same,glutamate uptake change,[16],-5.15%
same,inclusion score,[17],2
same,aggregation suppression score,[18],1.15
same,parasite load remaining,[3],106% (inactive) and 61.4% (inactive)
same,viability,[3],73.1% and 87.5%
same,inhibition,[4],2.73% (inactive)
same,red/green cell ratio (normalised),[5],1.05 (inactive)
same,normalised cell number,[5]; [20],1.12
same,normalised cell number,[5]; [21],1.18
same,activity remaining,[6],98.2% (inactive)
same,fold change,[7]; stronger effect = lower value,0.905 (inactive)
same,fold change,[7]; [22],3.17
same,cell count,[7]; [23],11300
same,cell count,[7]; [24],12500
same,luciferase signal,[9],36 AU (inactive)
CC1=NCCc2c1[nH]c1cc(O)ccc21,fluorescence slope change,[1],159% (active)
same,inhibition,[11],-45.7%
same,score,[12],0.81
same,rescue above control,[13],0.94
same,cytochrome c release ratio,[14],0.72
same,inhibition of aggregation,[15],14.3%
same,glutamate uptake change,[16],13.4%
same,inclusion score,[17],2
same,aggregation suppression score,[18],1.24
same,survival,[2],17.3 (inactive)
same,parasite load remaining,[3],47.1% (inactive) and 63.7% (inactive) and 58.9% (inactive)
same,viability,[3],102% and 67.4% and 76.2%
same,inhibition,[4],-14.9% (inactive)
same,red/green cell ratio (normalised),[5],0.98 (inactive)
same,normalised cell number,[5]; [20],1.01
same,normalised cell number,[5]; [21],0.99
same,activity remaining,[6],98.9% (inactive)
same,fold change,[7]; [25],0.845 (inactive)
same,fold change,[7]; [22],1.99
same,cell count,[7]; [23],8870
same,cell count,[7]; [24],10500
same,luciferase signal,[9],64 AU (inactive)
NC(N)=NOCC[C@H](N)C(=O)O,inhibition,[11],10.5%
same,score,[12],1.23
same,rescue above control,[13],-6.04
same,cytochrome c release ratio,[14],1.27
same,inhibition of aggregation,[15],85.9%
same,glutamate uptake change,[16],11.4%
same,inclusion score,[17],2
same,aggregation suppression score,[18],1.39
same,parasite load remaining,[3],114% (inactive) and 105% (inactive)
same,viability,[3],112% and 68.7%
same,inhibition,[4],12.8% (inactive)
same,red/green cell ratio (normalised),[5],1.04 (inactive)
same,normalised cell number,[5]; [20],0.91
same,normalised cell number,[5]; [21],0.95
same,activity remaining,[6],113% (inactive)
same,remaining activity,[19],106% (inactive) and 121% (inactive)
same,fold change,[7]; stronger effect = lower value,1.01 (inactive)
same,fold change,[7]; [25],0.827 (inactive)
same,fold change,[7]; [22],1.39 and 1.69
same,cell count,[7]; [23],9120 and 8920
same,cell count,[7]; [24],8990 and 10800
same,luciferase signal,[9],84 AU (inactive)
same,z-score,[10],0.085 (inactive)
CC1=C(O)C(=O)C=C2C1=CC=C1[C@@]2(C)CC[C@@]2(C)[C@@H]3C[C@](C)(C(=O)O)CC[C@]3(C)CC[C@]12C,inhibition,[4],-29.5% (inactive)
same,red/green cell ratio (normalised),[5],0.62 (inactive)
same,normalised cell number,[5]; [20],0.09
same,normalised cell number,[5]; [21],0.05
same,activity remaining,[6],122% (inactive)
same,fold change,[7]; stronger effect = lower value,0.911 (inactive)
same,fold change,[7]; [22],1.02
same,cell count,[7]; [23],948
same,cell count,[7]; [24],1040
same,luciferase signal,[9],360 AU (inactive)
CN1CCCCC1c1ccc(-c2cccnc2)nc1 (stereo not given),inhibition,[4],-0.658% (inactive)
same,red/green cell ratio (normalised),"[5]; counts scaled to control wells, 1 = unselective",1.09 (inactive)
same,normalised cell number,[5]; [20],0.96
same,normalised cell number,[5]; [21],1.04
same,activity remaining,[6],113% (inactive)
same,luciferase signal,[9],52 AU (inactive)
COc1cc2c(cc1OC)[C@@H]1C(=O)c3ccc(OC)c(CC=C(C)C)c3O[C@@H]1CO2,inhibition,[4],18.8% (inactive)
same,red/green cell ratio (normalised),[5],0.91 (inactive)
same,normalised cell number,[5]; [20],0.87
same,normalised cell number,[5]; [21],0.8
same,activity remaining,[6],109% (inactive)
same,luciferase signal,[9],68 AU (inactive)
